In PubChem BioAssay (Tox21):
Values joined by “and” are separate entries in the source; they are usually repeats but may differ in a detail not shown here. Equal values may be shown once. Inconclusive results are not listed. Some compounds were tested as several samples or in several runs, with calls that do not always agree. Active and inactive are the calls of the source. Unless noted, calls come from the whole dose curve; as a rule, active = well fitted curve in the direction sought with a large enough effect in the repeat runs; inconclusive = weak or mixed curves; inactive = no such curve, though single readings can be large; an effect the other way counts as inactive or inconclusive.

Assays:
[1] = A CellTox Green Cytotoxicity Assay to monitor cytotoxicity in HepG2 cells - 8 hour (AID 1224890); note: nearly all actives have a fitted effect of over 45% in size; note: potency is the fitted concentration of half-maximal effect
Procedure, shortened: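 Real-time, homogeneous cytotoxicity readout: dead-cell DNA staining by CellTox Green in HepG2 monolayers, fluorescence measured at timed intervals up to 40 h of continuous compound exposure.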

[2] = qHTS assay to identify small molecule antagonists of the estrogen receptor alpha (ER-alpha) signaling pathway using the BG1 cell line in the presence of 0.1 nM 17-beta-estradiol - cell viability counter screen (AID 1259241); note: nearly all actives have a fitted effect of over 40% in size
Procedure, shortened: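 Estradiol-stimulated (0.1 nM) VM7Luc4E2 cells exposed to compounds 22 hr; viability measured by fluorescence of cleaved CellTiter-Fluor substrate after 30 min.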

[3] = qHTS assay to identify small molecule antagonists of the androgen receptor (AR) signaling pathway using the MDA cell line in the presence of 0.5 nM R1881 - cell viability counter screen (AID 1259242); note: nearly all actives have a fitted effect of over 45% in size
Procedure, shortened: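 Cytotoxicity toward MDA-kb2 cells is measured by CellTiter-Fluor live-cell protease fluorescence after 16 hr compound exposure at 37C in the presence of 0.5 nM R1881 stimulator.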

[4] = target: Estrogen receptor (Homo sapiens) (UniProt P03372); assay: qHTS assay to identify small molecule antagonists of the estrogen receptor alpha (ER-alpha) signaling pathway using the BG1 cell line in the presence of 0.1 nM 17-beta-estradiol (AID 1259244); note: nearly all actives have a fitted effect of over 50% in size
Procedure, shortened: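 After 5 days in hormone-depleted medium (charcoal-stripped serum, no phenol red), VM7Luc4E2 cells were seeded, incubated 24 h, then co-treated with compound and 0.1 nM (final) estradiol for 22 h before luminescence detection.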

[5] = qHTS assay to identify small molecule phospholipidosis (PLD) inducers (AID 1259344; active = well fitted curve in the direction sought with a large enough effect; an effect the other way counts as inactive or inconclusive)
Procedure, shortened: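 HepG2 cells, 900/well, treated with compound plus LipidTOX Red for 24 h at 37 C; amiodarone positive and DMSO negative controls. Fixed with paraformaldehyde/Hoechst, then high-content imaging scored LipidTOX pit count and integrated intensity per well and per cell.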

[6] = qHTS assay to identify small molecule HDAC inhibitors (AID 1259364); note: top concentration of the series differs between compounds; nearly all actives have a fitted effect of over 45% in size
Procedure, shortened: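 Homogeneous cell-based luminescent assay of endogenous class I/II HDAC activity; HCT-116 cells, 2 h compound exposure, 30 min HDAC-Glo development at RT.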

[7] = qHTS assay to identify small molecule HDAC inhibitors - cell viability counter screen (AID 1259365); note: series mostly up to about 92 µM; nearly all actives have a fitted effect of over 50% in size
Procedure, shortened: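 After overnight seeding at 1,500 cells per well, wild-type HCT-116 cultures took up compounds in DMSO for 2hr at 37 C. Viable cell content came from luminescence with CellTiter-Glo.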

[8] = qHTS assay to identify small molecule agonists of the sonic hedgehog signaling (Shh) pathway - cell viability counter screen (AID 1259366); note: nearly all actives have a fitted effect of over 50% in size
Procedure, shortened: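 Same-well cytotoxicity read. Gli1-Luc reporter 3T3 cells; compounds 24hr, 37C/5% CO2; CellTiter-Fluor fluorescence.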

[9] = qHTS assay to identify small molecule antagonists of the sonic hedgehog signaling (Shh) pathway - cell viability counter screen (AID 1259367); note: nearly all actives have a fitted effect of over 55% in size
Procedure, shortened: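 NIH/3T3-derived Gli1-Luc reporter cells, 2,000/well, plated 4 hr before compound addition, then stimulated with conditioned medium for 24 hr at 37C. Viability measured in the same wells by CellTiter-Fluor fluorescence, reagent added at 23 hr for 1 hr.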

[10] = target: Estrogen receptor beta (Homo sapiens) (UniProt Q92731); assay: qHTS assay to identify small molecule agonists of the estrogen receptor beta (ER-beta) signaling pathway (AID 1259377; active = well fitted activation curve with a large enough effect in the signal ratio in the repeat runs, not every such curve was filed as active; the % refers to the signal ratio)
Procedure, shortened: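 Read-out: beta-lactamase FRET fluorescence. Cell line: ER-beta-UAS-bla HEK293T in 2% charcoal-stripped FBS. Exposure: 16 hr at 37C. Substrate step: 2 h at room temperature.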

[11] = target: Estrogen receptor beta (Homo sapiens) (UniProt Q92731); assay: qHTS assay to identify small molecule antagonists of the estrogen receptor beta (ER-beta) signaling pathway (AID 1259378; active = well fitted inhibition curve with a large enough effect in the signal ratio in the repeat runs, not every such curve was filed as active; the % refers to the signal ratio)
Procedure, shortened: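 ER-beta-UAS-bla HEK293T cells in 2% charcoal-stripped FBS medium treated with compound plus 1nM final 17-beta-estradiol for 16 hr at 37C. Beta-lactamase reporter read by FRET substrate fluorescence after 2 hours at room temperature.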

[12] = qHTS assay to identify small molecule agonists of the androgen receptor (AR) signaling pathway in the presence of an antagonist - cell viability counter screen (AID 1259379);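 note: MDA-kb2 human breast cancer cells carrying an MMTV luciferase reporter; series mostly up to about 92 µM; nearly all actives have a fitted effect of over 25% in size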
Procedure, shortened: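 Fluorescence from CellTiter-Fluor, added after 15 hr and read 1 hr later, gave cell viability. Cells were MDA-kb2 exposed to compounds (15 concentrations) in the presence of 3.0uM nilutamide at 37C, 0% CO2.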

[13] = qHTS assay to identify small molecule agonists of the estrogen receptor beta (ER-beta) signaling pathway - cell viability counter screen (AID 1259380); note: nearly all actives have a fitted effect of over 30% in size
Procedure, shortened: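 Same-well viability counter screen. Cells: ER-beta-UAS-bla HEK293T, plated 6 hr before compound, in 2% charcoal-stripped FBS. Compound exposure 16 hr, 37C; viability by CellTiter-Glo luminescence after 30 min at room temperature.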

[14] = qHTS assay to identify small molecule antagonists of the estrogen receptor beta (ER-beta) signaling pathway - cell viability counter screen (AID 1259382); note: series mostly up to about 92 µM; nearly all actives have a fitted effect of over 55% in size
Procedure, shortened: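 Following a 6 hr plating period, HEK293T cells carrying a UAS-driven beta-lactamase reporter under ER-beta control received compounds and 1nM E2 (final). After 16 hr at 37C and 2 hr substrate loading, CellTiter-Glo luminescence indicated viability.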

[15] = target: Estrogen receptor (Homo sapiens) (UniProt P03372); assay: qHTS assay to identify small molecule agonists of the estrogen receptor alpha (ER-alpha) signaling pathway in the presence of an antagonist (AID 1259383; calls by dose curve; note: top concentration of the series differs between compounds; nearly all actives have a fitted effect of over 15% in size)
Procedure, shortened: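 Cells are hormone-deprived for 5 days (charcoal-stripped FBS, no phenol red), plated for 24hr, spiked with 10.0nM ICI-182,780, then dosed at 15 concentrations. After 22hr at 37C, ONE-Glo luminescence reports ERE-luciferase activity.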

[16] = qHTS assay to identify small molecule agonists or antagonists of the thyroid stimulating hormone receptor (TSHR) signaling pathway - wild type cell line counter screen (AID 1259384; calls by dose curve)
Procedure, shortened: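 Wild-type Hek293 cells, 800/well, 18 h at 37C, then compound with Ro20-1724 for 30 min RT. cAMP by HTRF (cAMP-d2/anti-cAMP cryptate), 1 h RT, fluorescence read. 15 concentrations, triplicates.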

[17] = qHTS assay to identify small molecule agonists of the sonic hedgehog signaling (Shh) pathway (AID 1259368; calls by dose curve;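 note: NIH/3T3-derived 3T3Gli1-Luc cells carrying a stable Gli1-driven firefly luciferase reporter; series mostly up to about 92 µM; nearly all actives have a fitted effect of over 15% in size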)
Procedure, shortened: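 Steps: seed 3T3 Gli1-Luc cells, incubate 4 hr at 37 C, pin-transfer compounds in DMSO alongside a positive control, incubate 24 hr, add luciferase detection reagent, wait 30 min at room temperature, read luminescence.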

[18] = qHTS assay to identify small molecule antagonists of the sonic hedgehog signaling (Shh) pathway (AID 1259369; calls by dose curve; note: nearly all actives have a fitted effect of over 45% in size)
Procedure, shortened: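 Inhibition of Shh signalling is measured as reduced Gli1-response-element firefly luciferase output in an NIH/3T3-derived stable reporter clone stimulated with conditioned medium for 24hr.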
% is set by controls: 0 for no effect and ±100 for the full control effect.

Chain of Estrogen receptor beta (Homo sapiens) (Q92731 whole entry, looked up): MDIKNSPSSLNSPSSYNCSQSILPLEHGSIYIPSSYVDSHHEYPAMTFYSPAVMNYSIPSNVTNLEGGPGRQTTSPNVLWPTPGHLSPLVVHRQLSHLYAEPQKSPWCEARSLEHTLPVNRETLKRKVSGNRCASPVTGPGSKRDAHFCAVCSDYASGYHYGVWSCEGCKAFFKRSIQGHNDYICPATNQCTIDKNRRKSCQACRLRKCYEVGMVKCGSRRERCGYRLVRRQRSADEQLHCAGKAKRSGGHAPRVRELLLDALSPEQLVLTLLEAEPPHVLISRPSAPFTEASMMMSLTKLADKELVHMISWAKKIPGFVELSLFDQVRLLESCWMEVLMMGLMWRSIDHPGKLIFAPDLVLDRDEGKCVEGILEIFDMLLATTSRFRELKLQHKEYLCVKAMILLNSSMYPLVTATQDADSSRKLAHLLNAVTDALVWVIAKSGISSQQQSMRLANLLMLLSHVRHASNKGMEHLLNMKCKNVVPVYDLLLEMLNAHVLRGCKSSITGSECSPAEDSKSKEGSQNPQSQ
Chain of Estrogen receptor (Homo sapiens) (P03372 whole entry, looked up): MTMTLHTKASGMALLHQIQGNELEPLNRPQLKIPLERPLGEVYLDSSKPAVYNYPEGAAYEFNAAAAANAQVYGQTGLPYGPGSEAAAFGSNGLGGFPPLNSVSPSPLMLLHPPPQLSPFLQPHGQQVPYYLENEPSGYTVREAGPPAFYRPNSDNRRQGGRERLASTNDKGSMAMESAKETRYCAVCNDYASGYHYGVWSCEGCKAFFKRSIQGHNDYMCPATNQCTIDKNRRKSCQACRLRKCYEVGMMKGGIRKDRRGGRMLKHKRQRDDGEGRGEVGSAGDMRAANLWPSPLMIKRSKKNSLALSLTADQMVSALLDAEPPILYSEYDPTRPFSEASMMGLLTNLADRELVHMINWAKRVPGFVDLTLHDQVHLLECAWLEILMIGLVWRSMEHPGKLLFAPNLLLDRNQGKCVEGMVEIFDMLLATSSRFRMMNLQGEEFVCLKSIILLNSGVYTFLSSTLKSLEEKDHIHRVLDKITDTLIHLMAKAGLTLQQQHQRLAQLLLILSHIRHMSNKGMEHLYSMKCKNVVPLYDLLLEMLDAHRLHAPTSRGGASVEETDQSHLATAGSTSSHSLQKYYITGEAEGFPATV

COC(=O)c1c(Cl)c(Cl)c(C(=O)OC)c(Cl)c1Cl
inactive: outcome [2] | Potency [3] | outcome [4] | Potency [5] | Potency [6] | outcome [7] | Potency [8] | Potency [9] | outcome [10] | outcome [11] | Potency [12] | Potency [13] | Potency [14] | Potency [15] | outcome [16]
inactive and 110 nM (active): Potency [1]

CCOC(=O)c1ccc(C)cc1
inactive: Potency [1] | outcome [2] | Potency [3] | outcome [4] | Potency [6] | outcome [7] | Potency [8] | Potency [9] | outcome [17] | Potency [18] | outcome [10] | outcome [11] | Potency [12] | Potency [13] | Potency [15]

Cc1cccn2c(=O)c(-c3nnn[nH]3)cnc12
inactive: cytotoxicity increase [1] 3.76% [at 15.8 µM] | activity change, negative = cytotoxicity [2] 2.88% [at 19 µM] | viability change, negative = cytotoxic [3] 3.32% [at 19 µM] | activity change, negative = inhibition [4] 3.45% [at 19 µM] | Potency [5] | activity change, negative = cytotoxicity [7] -4.27% [at 19 µM] | Potency [9] | activity change [17] 0.228% [at 18.9 µM] | outcome [10] | activity, negative = inhibition [11] 3.16% [at 19 µM] | activity change, negative = cytotoxicity [12] 1.69% [at 19 µM] | activity change, negative = cytotoxicity [14] -8.96% [at 19 µM] | activation [15] -1.22% [at 19 µM] | cAMP activity change [16] -0.907% [at 18.9 µM]

CCCCCCCCCCCCCCCCC
inactive: Potency [1] | outcome [2] | Potency [3] | outcome [4] | Potency [6] | outcome [7] | Potency [8] | Potency [9] | outcome [17] | Potency [18] | outcome [10] | outcome [11] | Potency [12] | Potency [13] | Potency [14] | Potency [15]

CCOC(=O)[C@H](CCc1ccccc1)N[C@@H](C)C(=O)N1[C@H](C(=O)O)C[C@@H]2CCC[C@@H]21
inactive: Potency [1] | outcome [2] | Potency [3] | outcome [4] | Potency [5] | outcome [7] | Potency [8] | Potency [9] | Potency [18] | outcome [10] | outcome [11] | Potency [12] | Potency [13] | Potency [14] | Potency [15]

CCOC(=O)c1cccc(N)c1
inactive: Potency [1] | outcome [2] | Potency [3] | outcome [4] | Potency [5] | Potency [6] | outcome [7] | Potency [9] | outcome [17] | Potency [18] | outcome [10] | outcome [11] | Potency [12] | Potency [13] | Potency [14] | Potency [15]

Cc1cc2c(cc1S(N)(=O)=O)S(=O)(=O)CCC2
inactive: Potency [1] | outcome [2] | Potency [3] | outcome [4] | Potency [5] | Potency [6] | outcome [7] | Potency [9] | outcome [17] | Potency [18] | outcome [10] | outcome [11] | Potency [12] | Potency [13] | Potency [14] | Potency [15]

O=[N+]([O-])c1ccc(F)cc1F
inactive: Potency [1] | outcome [2] | Potency [3] | outcome [4] | Potency [6] | outcome [7] | Potency [8] | Potency [9] | outcome [17] | Potency [18] | outcome [10] | outcome [11] | Potency [12] | Potency [13] | Potency [14] | Potency [15]

CC(C)(C)c1nnc(NS(=O)(=O)c2ccccc2)s1
inactive: Potency [1] | outcome [2] | Potency [3] | outcome [4] | Potency [5] | Potency [6] | outcome [7] | Potency [9] | outcome [17] | Potency [18] | outcome [10] | outcome [11] | Potency [12] | Potency [13] | Potency [15] | outcome [16]

CCN(CC)CCNC(=O)c1cc(S(C)(=O)=O)ccc1OC
inactive: Potency [1] | outcome [2] | Potency [3] | outcome [4] | Potency [5] | outcome [7] | Potency [8] | Potency [9] | outcome [17] | Potency [18] | outcome [10] | outcome [11] | Potency [12] | Potency [13] | Potency [14] | Potency [15] | outcome [16]

c1ccc(CC2=NCCN2)cc1
inactive: Potency [1] | outcome [2] | Potency [3] | outcome [4] | Potency [5] | Potency [6] | outcome [7] | Potency [9] | outcome [17] | outcome [10] | Potency [12] | Potency [13] | Potency [14] | Potency [15]

CC1=CC(C)C(C=O)CC1 (centres undefined)
inactive: Potency [1] | outcome [2] | Potency [3] | outcome [4] | Potency [6] | outcome [7] | Potency [8] | Potency [9] | outcome [17] | Potency [18] | outcome [10] | outcome [11] | Potency [12] | Potency [13] | Potency [14] | Potency [15] | outcome [16]

CCC(=O)OC(C)c1ccccc1 (centres undefined)
inactive: Potency [1] | outcome [2] | Potency [3] | outcome [4] | Potency [6] | outcome [7] | Potency [8] | Potency [9] | outcome [17] | Potency [18] | outcome [10] | outcome [11] | Potency [12] | Potency [13] | Potency [15] | outcome [16]

Cc1cc(O)cc2c1O[C@](C)(CCC[C@H](C)CCC[C@H](C)CCCC(C)C)CC2
inactive: Potency [1] | outcome [2] | Potency [3] | outcome [4] | Potency [5] | Potency [6] | outcome [7] | Potency [8] | Potency [9] | Potency [18] | Potency [12] | Potency [13] | Potency [14] | Potency [15] | outcome [16]
